Our source for the growth values is PubChem BioAssay (NCI).

Among the test systems are NCI-H23 lung; NCI-H226 lung; NCI-H322M lung; HOP-62 NSCLC; NCI-H460 lung; NCI-H522 lung; A549/ATCC NSCLC; 786-0 renal; COLO 205 colon; DU-145 prostate.
Holding throughout (test): NCI-60 one-dose screen, 48 h (100 = growth as untreated, 0 = no growth, -100 = all killed)
What all share (conditions): 10 µM

Compounds without any hit were thinned out: in the full panel of roughly 83,000, 20% have a hit.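 Cell lines were cultured in 96-well plates, exposed to a single compound concentration, and assessed for percent growth 48 hours later.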 Values without a mark were called inactive. Active and inactive are the calls of the source. How the source made its calls: active means growth percent below 10; inactive means the rest.

Regarding `Clc1ccc2c(NCCCNc3nccc(Nc4ccc(Br)cc4)n3)ccnc2c1`, the growth in the assay on NCI-H23 lung is 46.8%; with NCI-H226 lung it was 90.1%; in the assay with NCI-H322M lung it was -19.9% (active); in the assay with HOP-62 NSCLC, 1.45% (active); in the assay on NCI-H460 lung, -45.9% (active); in the assay on NCI-H522 lung, -83.2% (active). In addition, the growth with A549/ATCC NSCLC was -71.7% (active); in the assay on 786-0 renal, -98.9% (active); in the assay on COLO 205 colon, -84.3% (active); in the assay on DU-145 prostate it was 9.83% (active).

As to `COc1ccccc1CNCCCN1C(=O)c2ccc3c4c(ccc(c24)C1=O)C(=O)N(CCCN)C3=O`, the growth in the assay with NCI-H23 lung was -34.7% (active); in the assay with NCI-H226 lung, 47.3%; with NCI-H322M lung, -30.7% (active); in the assay on HOP-62 NSCLC, 18.7%; in the assay on NCI-H460 lung it was -50.8% (active); in the assay with NCI-H522 lung, -79.1% (active). Further, the growth in the assay with A549/ATCC NSCLC is -28% (active); in the assay on 786-0 renal, 4.32% (active); in the assay with COLO 205 colon, -87.5% (active); in the assay with DU-145 prostate, -95.6% (active).

Take `COc1ccc(C2CC(c3ccc(N(C)C)cc3)=NN2c2ccc(S(N)(=O)=O)cc2)cc1` (stereo not given): the growth in the assay with NCI-H23 lung was 53.6%; in the assay with NCI-H226 lung, 52.4%; in the assay on NCI-H322M lung, 83.1%; with HOP-62 NSCLC, 78.2%; in the assay with NCI-H460 lung, 29.2%; with NCI-H522 lung, 40.9%. Further, the growth was 26.1% in the assay with A549/ATCC NSCLC, 64.3% with 786-0 renal, 55.4% with COLO 205 colon and 78.4% with DU-145 prostate.

As to `N#Cc1c(C#N)c(SSc2c(C#N)c(C#N)c(N)n2-c2ccccc2)n(-c2ccccc2)c1N`, the growth with NCI-H23 lung was 94.8%; in the assay with NCI-H226 lung, 101%; in the assay with NCI-H322M lung it was 108%; with HOP-62 NSCLC it was 109%; in the assay on NCI-H460 lung, 120%; in the assay on NCI-H522 lung, 67.3%. The growth in the assay with A549/ATCC NSCLC was 112%; in the assay with 786-0 renal, 101%; in the assay on COLO 205 colon it was 97.4%; in the assay on DU-145 prostate, 115%.

Turning to `CCOC(=O)C1(CC(C)C)CCOC1=O` (stereo not given), the growth in the assay with NCI-H23 lung was 102%; in the assay on NCI-H226 lung it was 106%; in the assay with NCI-H322M lung it was 104%; in the assay with HOP-62 NSCLC it was 109%; in the assay on NCI-H460 lung, 103%; with NCI-H522 lung, 100%. Moreover, the growth in the assay with A549/ATCC NSCLC was 94.8%; with 786-0 renal, 107%; in the assay on COLO 205 colon, 115%; in the assay with DU-145 prostate, 105%.

For the compound `c1ccc(CNc2ncnc3scc(-c4cccs4)c23)nc1`, the growth was 53.5% in the assay with NCI-H23 lung; 68.1% in the assay on NCI-H226 lung; 86.3% in the assay with NCI-H322M lung; 65% with HOP-62 NSCLC; 77.4% with NCI-H460 lung; 60.4% with NCI-H522 lung. Also, the growth in the assay with A549/ATCC NSCLC is 56.6%; in the assay on 786-0 renal, 79.6%; with COLO 205 colon, 89.7%; in the assay with DU-145 prostate, 92.1%.

In the case of `COc1cc(NC(=O)CSc2nc3ccccc3c(=O)n2CCc2ccccc2)cc(OC)c1OC`, the growth is 26.6% in the assay with NCI-H23 lung; -0.963% (active) in the assay with NCI-H226 lung; 27.7% with NCI-H322M lung; 9.57% (active) in the assay on HOP-62 NSCLC; -30.2% (active) in the assay on NCI-H460 lung; -23.9% (active) in the assay with NCI-H522 lung. Also, the growth in the assay with A549/ATCC NSCLC was 24.9%; in the assay on 786-0 renal it was -80.1% (active); in the assay on COLO 205 colon it was 29.9%; in the assay on DU-145 prostate it was 45.9%.

For the compound `Cc1ccc(Nc2nnc(-c3cc(-c4ccncc4)n(-c4ccccc4)n3)s2)cc1`, the growth is 90.5% with NCI-H23 lung; 86.2% in the assay with NCI-H226 lung; 98.7% in the assay with NCI-H322M lung; 114% in the assay on HOP-62 NSCLC; 56.8% in the assay on NCI-H460 lung; 84.5% in the assay on NCI-H522 lung. The growth with A549/ATCC NSCLC was 60.5%; in the assay on 786-0 renal, 41.9%; with COLO 205 colon it was 73.8%; in the assay on DU-145 prostate, 107%.

As for `O=C(CCCCCCC(=O)Nc1cccnc1)NO`, the growth was 57.9% with NCI-H23 lung; 86.5% in the assay on NCI-H226 lung; 27.7% in the assay with NCI-H322M lung; 39.5% with HOP-62 NSCLC; 39.9% with NCI-H460 lung; -12.8% (active) in the assay with NCI-H522 lung. Further, the growth was 66.2% with A549/ATCC NSCLC, 70.4% with 786-0 renal, 113% in the assay with COLO 205 colon and 40.1% in the assay with DU-145 prostate.

For the compound `CN(C)C(=S)N/N=C\C=N/NC(=S)N(C)C`, the growth in the assay on NCI-H23 lung was 62.6%; in the assay on NCI-H226 lung, 76.9%; in the assay with NCI-H322M lung, 48.9%; in the assay on HOP-62 NSCLC it was 92.9%; with NCI-H460 lung, 23.7%; with NCI-H522 lung it was 1.5% (active). Moreover, the growth in the assay on A549/ATCC NSCLC is 40.1%; in the assay on 786-0 renal, 85.3%; in the assay on COLO 205 colon, -1.67% (active); with DU-145 prostate, 37.4%.

For `COc1ccc(Cl)cc1-n1nnc(-c2nc3ccccc3[nH]2)c1N`, the growth was 92.8% in the assay with NCI-H23 lung; 60% in the assay on NCI-H226 lung; 75% in the assay with NCI-H322M lung; 37.3% with HOP-62 NSCLC; 27.7% in the assay on NCI-H460 lung; 68.6% in the assay with NCI-H522 lung. Moreover, the growth in the assay on A549/ATCC NSCLC is 61.8%; in the assay with 786-0 renal it was 58.1%; in the assay with COLO 205 colon, 98.1%; with DU-145 prostate, 93.4%.

Turning to `COc1ccc(N2C(=O)C3c4[nH]c5ccc(OCc6ccccc6)cc5c4C4CCC(C(C)C)CC4C3C2=O)cc1` (stereo not given), the growth with NCI-H23 lung is 104%; in the assay on NCI-H226 lung, 104%; in the assay on NCI-H322M lung, 102%; in the assay with HOP-62 NSCLC, 113%; in the assay on NCI-H460 lung, 103%; in the assay with NCI-H522 lung it was 34.6%. Also, the growth in the assay with A549/ATCC NSCLC was 99.4%; in the assay on 786-0 renal, 97.6%; in the assay with COLO 205 colon, 102%; in the assay on DU-145 prostate it was 113%.

For the compound `COc1ccc(-c2nc3ncccn3c2-c2nnc(-c3ccc(F)cc3)o2)cc1`, the growth with NCI-H23 lung is 98.2%; with NCI-H226 lung, 96.7%; with NCI-H322M lung, 101%; in the assay with HOP-62 NSCLC, 106%; with NCI-H460 lung, 101%; in the assay on NCI-H522 lung, 106%. For the same compound, the growth in the assay with A549/ATCC NSCLC was 104%; in the assay with 786-0 renal, 101%; in the assay with COLO 205 colon it was 113%; in the assay on DU-145 prostate, 106%.

For the compound `CC1(C)CCC(=NNC(N)=S)CC1`, the growth in the assay on NCI-H23 lung was 99.1%; with NCI-H226 lung, 110%; in the assay on NCI-H322M lung it was 115%; in the assay with HOP-62 NSCLC it was 111%; in the assay on NCI-H460 lung, 104%; in the assay on NCI-H522 lung, 97.1%. In addition, the growth was 106% in the assay with A549/ATCC NSCLC, 113% in the assay with 786-0 renal, 125% with COLO 205 colon and 111% with DU-145 prostate.
